Experimental data taken from PubChem BioAssay (NCATS).
Results filed as inconclusive are left out. The source made the active and inactive calls. Unless noted, calls follow the shape of the dose curve; as a rule, active = well fitted curve in the direction sought with a large enough effect; inconclusive = small, poorly fitted or top-dose-only effect, or another doubt; inactive = no such curve, though single readings can be large; an effect the other way counts as inactive or inconclusive.

Key:
[1] = qHTS assay for small molecule antagonists of peroxisome proliferator-activated receptor delta signaling (AID 588535; active = well fitted inhibition curve with a large enough effect in the signal ratio, with a control signal flat, not every such curve was filed as active; the % refers to the signal ratio;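 as to max response: cells co-treated with a PPAR-delta agonist as stimulator during compound exposure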); conditions: HEK293T PPARd-UAS-bla, beta-lactamase FRET ratio, 18 h; 460 nm channel
In short: (§1)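 Reporter: UAS-bla under PPAR-delta response element, HEK293T host. Medium: 2% charcoal/dextran FBS. Dosing: titration, 18 hrs, 37 C. Detection: CCF4, 2 hrs RT, 405 ex/460 and 530 em.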

[2] = biological target: Peroxisome proliferator-activated receptor delta (Homo sapiens) (UniProt Q03181); test: as above; conditions: HEK293T PPARd-UAS-bla, beta-lactamase FRET ratio, 18 h; series mostly up to 76.7 µM
Peroxisome proliferator-activated receptor delta (Homo sapiens), sequence (Q03181 whole entry, looked up): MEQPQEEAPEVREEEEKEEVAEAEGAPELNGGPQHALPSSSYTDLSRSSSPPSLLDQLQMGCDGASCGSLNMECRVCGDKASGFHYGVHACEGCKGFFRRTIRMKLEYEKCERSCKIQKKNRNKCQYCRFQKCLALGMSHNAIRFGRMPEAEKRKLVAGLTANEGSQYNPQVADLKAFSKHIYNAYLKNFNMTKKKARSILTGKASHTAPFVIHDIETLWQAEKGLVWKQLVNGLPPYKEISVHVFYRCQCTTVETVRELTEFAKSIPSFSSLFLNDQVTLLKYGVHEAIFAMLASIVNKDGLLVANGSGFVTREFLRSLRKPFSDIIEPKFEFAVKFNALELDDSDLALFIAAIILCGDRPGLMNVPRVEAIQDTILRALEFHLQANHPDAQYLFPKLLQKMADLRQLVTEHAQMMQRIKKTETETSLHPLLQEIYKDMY
In short: as §1

[3] = biological target: Vitamin D3 receptor (Homo sapiens) (UniProt P11473); test: qHTS assay for small molecule antagonists of vitamin D receptor signaling (AID 588541; calls by dose curve;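 also: receptor activated by calcitriol during compound treatment; % is scaled to controls: 0 for no effect and ±100 for the full control effect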); conditions: HEK293T VDR-UAS-bla, beta-lactamase ratio, antagonist mode; series mostly up to 76.7 µM
Vitamin D3 receptor (Homo sapiens), sequence (P11473 whole entry, looked up): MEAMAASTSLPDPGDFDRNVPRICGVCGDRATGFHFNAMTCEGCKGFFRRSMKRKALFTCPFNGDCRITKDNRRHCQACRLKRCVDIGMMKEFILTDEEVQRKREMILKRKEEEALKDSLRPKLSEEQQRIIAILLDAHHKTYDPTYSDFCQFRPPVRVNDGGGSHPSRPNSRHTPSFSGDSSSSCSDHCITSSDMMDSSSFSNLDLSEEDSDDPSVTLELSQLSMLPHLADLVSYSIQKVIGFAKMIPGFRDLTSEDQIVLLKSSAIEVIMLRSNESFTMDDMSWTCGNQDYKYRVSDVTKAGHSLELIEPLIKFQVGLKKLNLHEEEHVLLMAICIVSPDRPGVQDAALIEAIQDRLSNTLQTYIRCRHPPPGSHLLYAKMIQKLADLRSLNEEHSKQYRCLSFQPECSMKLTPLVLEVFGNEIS
In short: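 VDR-UAS-bla HEK293T cells (2000/well, 2% charcoal-stripped FBS) were treated with titrated compounds plus 1-alpha,25-dihydroxyvitamin D3 (50 nM or 3 nM final) for 16 h at 37 C. CCF4 beta-lactamase fluorescence was read; Hill fits gave IC50.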

[4] = biological target: Vitamin D3 receptor (Homo sapiens) (UniProt P11473); test: qHTS assay for small molecule agonists of vitamin D receptor signaling (AID 588543; calls by dose curve;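 also: 0% = DMSO basal and 100% = reference agonist control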); conditions: HEK293T VDR-UAS-bla, beta-lactamase ratio, 16 h; series mostly up to 76.8 µM
In short: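 GeneBLAzer VDR-UAS-bla HEK293T cells in 2% charcoal-stripped FBS medium were dosed with compound titrations for 16 h at 37 °C; CCF4 β-lactamase readout (405 nm ex, 460/530 nm em). EC50 and efficacy from Hill fits, normalized to 50 nM calcitriol (100%) and DMSO (0%).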

[5] = qHTS assay for small molecule agonists of retinoid X receptor alpha signaling (AID 588544; calls by dose curve;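 as to activation: 0% = DMSO basal wells and 100% = reference agonist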); conditions: HEK293T RXRa-UAS-bla, beta-lactamase reporter, 18 h; 530 nm emission
[6] = biological target: Retinoic acid receptor RXR-alpha (Homo sapiens) (UniProt P19793); test: as above; conditions: HEK293T RXRa-UAS-bla, beta-lactamase reporter, 18 h; series mostly up to 76.7 µM
Retinoic acid receptor RXR-alpha (Homo sapiens), sequence (P19793 whole entry, looked up): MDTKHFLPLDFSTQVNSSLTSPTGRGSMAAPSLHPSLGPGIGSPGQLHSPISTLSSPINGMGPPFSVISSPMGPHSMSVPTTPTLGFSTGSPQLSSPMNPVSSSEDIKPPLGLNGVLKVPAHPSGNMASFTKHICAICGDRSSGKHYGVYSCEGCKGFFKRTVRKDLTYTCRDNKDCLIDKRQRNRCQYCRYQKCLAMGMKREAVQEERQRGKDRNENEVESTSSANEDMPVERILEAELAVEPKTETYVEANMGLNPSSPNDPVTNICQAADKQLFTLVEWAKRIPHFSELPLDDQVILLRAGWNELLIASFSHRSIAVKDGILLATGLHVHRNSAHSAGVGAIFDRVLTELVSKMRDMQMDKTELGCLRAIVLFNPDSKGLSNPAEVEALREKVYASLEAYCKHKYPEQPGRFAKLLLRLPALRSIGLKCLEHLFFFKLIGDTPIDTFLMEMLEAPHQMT

[7] = biological target: Thyroid hormone receptor beta (Homo sapiens) (UniProt P10828); test: qHTS assay for small molecule agonists of thyroid hormone receptor beta signaling (AID 588545; calls by dose curve;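 also: 0% = DMSO only and 100% = 10 nM T3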); conditions: TR-UAS-bla GripTite HEK 293, beta-lactamase ratio, agonist mode, 18 h; series mostly up to 76.7 µM
Thyroid hormone receptor beta (Homo sapiens), sequence (P10828 whole entry, looked up): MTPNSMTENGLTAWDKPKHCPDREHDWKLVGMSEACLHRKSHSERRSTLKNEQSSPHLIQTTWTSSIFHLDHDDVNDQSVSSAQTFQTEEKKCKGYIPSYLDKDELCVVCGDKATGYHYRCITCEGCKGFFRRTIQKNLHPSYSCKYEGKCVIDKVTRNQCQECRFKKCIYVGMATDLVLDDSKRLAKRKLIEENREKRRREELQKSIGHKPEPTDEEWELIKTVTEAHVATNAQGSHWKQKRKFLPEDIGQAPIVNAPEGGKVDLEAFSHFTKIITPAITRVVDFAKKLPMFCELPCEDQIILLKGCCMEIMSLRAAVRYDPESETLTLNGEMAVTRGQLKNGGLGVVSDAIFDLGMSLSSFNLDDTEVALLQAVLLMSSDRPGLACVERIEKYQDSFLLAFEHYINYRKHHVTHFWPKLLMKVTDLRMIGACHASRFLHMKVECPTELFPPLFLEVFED
In short: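 Efficacy and EC50 values derive from Hill fits of qHTS titration data, normalized to 10 nM T3 and DMSO-only wells. HEK 293 reporter cells were stimulated for 18 hrs at 37 C, with beta-lactamase activity measured by CCF4 fluorescence.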

[8] = qHTS assay for small molecule antagonists of retinoid X receptor alpha signaling (AID 588546; active = well fitted inhibition curve with a large enough effect in the signal ratio, with a control signal flat, not every such curve was filed as active; the % refers to the signal ratio;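 also: cells stimulated with 9-cis-retinoic acid as agonist; % is scaled to controls: 0 for no effect and ±100 for the full control effect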); conditions: HEK293T RXRa-UAS-bla, beta-lactamase ratio, antagonist mode; measured here: W530 green channel, cytotoxicity proxy
In short: (§2)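 Beta-lactamase reporter inhibition, read as CCF4 fluorescence ratio (ex 405, em 460/530 nm) after 2 h at RT. HEK293T UAS-bla cells, 2500/well, were stimulated with 9-cis-RA at 500 or 100 nM final alongside test compound for 18 h at 37 C.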

[9] = biological target: Retinoic acid receptor RXR-alpha (Homo sapiens) (UniProt P19793); test: as above; conditions: HEK293T RXRa-UAS-bla, beta-lactamase ratio, antagonist mode
In short: as §2

[10] = qHTS assay for small molecule activators of the p53 signaling pathway (AID 651743; active = well fitted activation curve with a large enough effect in the signal ratio, not every such curve was filed as active; the % refers to the signal ratio; also: % of control where 0% means no effect); conditions: HCT-116 p53RE-bla, beta-lactamase FRET ratio, 16 h; activation: stronger effect = higher value
In short: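 Cell-based beta-lactamase reporter (p53 response elements, HCT-116 background). After a 5-hour preincubation, cells received compound for 16 hours at 37 C; substrate development ran 2 hours at room temperature.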

[11] = qHTS assay for small molecule activators of the nuclear factor-kappa B (NF-kB) signaling pathway (AID 651749; active = well fitted activation curve with a large enough effect in the signal ratio; the % refers to the signal ratio; also: % of control where 0% means no effect); conditions: NF-kB-bla ME-180 cells, beta-lactamase FRET ratio, 16 h; activation: stronger effect = higher value
In short: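 Screening used 2,000 ME-180 reporter cells per well exposed to pinned compound (23 nL) or DMSO; after 16 hr at 37C, beta-lactamase expression under NF-kB control was assessed through FRET.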

[12] = qHTS assay for environmental chemicals that activate the Aryl hydrocarbon Receptor (AhR) signaling pathway (AID 651777); conditions: 1A2-DRE human hepatoma cells, luciferase, 24 h; activation: stronger effect = higher value; also: % of control where 0% means no effect; nearly all actives have a fitted effect of over 15% in size
In short: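 Luminescence (One-Glo, 30 min, room temperature) reports AhR-driven luciferase in stably transfected human hepatoma cells bearing DRE and CYP1A2 promoter. Cells (1,200/well) were treated with compound for 24 hr at 37 C in qHTS format.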

[13] = biological target: Peroxisome proliferator-activated receptor alpha (Homo sapiens) (UniProt Q07869); test: qHTS assay for small molecule agonists of the peroxisome proliferator-activated receptor alpha (PPARalpha) signaling pathway (AID 651778); conditions: PathHunter PPARalpha complementation, chemiluminescence, 6 h; max response: stronger effect = higher value; also: % of control where 0% means no effect
Peroxisome proliferator-activated receptor alpha (Homo sapiens), sequence (Q07869 whole entry, looked up): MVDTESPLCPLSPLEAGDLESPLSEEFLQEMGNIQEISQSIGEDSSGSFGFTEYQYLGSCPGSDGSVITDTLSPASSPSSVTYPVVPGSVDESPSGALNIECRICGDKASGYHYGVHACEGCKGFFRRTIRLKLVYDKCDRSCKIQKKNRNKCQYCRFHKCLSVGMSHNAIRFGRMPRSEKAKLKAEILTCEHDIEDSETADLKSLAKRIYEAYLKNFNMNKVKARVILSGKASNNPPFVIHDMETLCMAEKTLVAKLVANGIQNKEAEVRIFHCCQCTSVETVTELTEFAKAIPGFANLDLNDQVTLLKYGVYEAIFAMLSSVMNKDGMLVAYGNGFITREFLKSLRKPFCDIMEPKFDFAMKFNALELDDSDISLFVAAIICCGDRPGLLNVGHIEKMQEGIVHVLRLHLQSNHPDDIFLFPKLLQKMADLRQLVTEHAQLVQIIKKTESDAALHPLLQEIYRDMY
In short: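 Cells plated at 2,000/well and held overnight at 37 C, 5% CO2, then compound added by pin tool for 6 hr; after PathHunter detection reagent and 60 min at room temperature, chemiluminescence from enzyme complementation was read.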

[14] = qHTS assay for small molecule agonists of the antioxidant response element (ARE) signaling pathway measured by Nrf2-dependant transcriptional activity (AID 720636; active = well fitted curve in the direction sought with a large enough effect in the repeat runs; an effect the other way counts as inactive or inconclusive; also: % of control where 0% means no effect); conditions: ARE-luc HepG2, Nrf2 luciferase reporter, 16 h; series mostly up to 92.4 µM
In short: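 Nrf2-dependent transcription read as ONE-Glo luciferase signal from ARE-luc HepG2 reporter cells after 16 hr compound treatment at 37 C, 5% CO2, in assay medium with 1% dialyzed FBS.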

[15] = qHTS assay for small molecule agonists of the antioxidant response element (ARE) signaling pathway measured by Nrf2-dependant transcriptional activity - cell viability counter screen (AID 720653; active = well fitted curve in the direction sought with a large enough effect in the repeat runs; an effect the other way counts as inactive or inconclusive; also: % is scaled to controls: 0 for no effect and ±100 for the full control effect); conditions: ARE-bla HepG2 viability, CellTiter-Glo ATP luminescence, 16 h; max response: stronger effect = lower value
In short: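 ARE-bla HepG2 cells (2,000/well) rested 5 hrs at 37C/5% CO2, then exposed to compounds in DMSO for 16 hrs. Viability was read in the same wells as intracellular ATP by luminescence, 30 min at room temperature after reagent addition.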

[16] = qHTS assay for cell viability of HEK293 cells (AID 743288); conditions: ATP luminescence (CellTiter-Glo), 18 h; max response: stronger effect = lower value; also: % is scaled to controls: 0 for no effect and ±100 for the full control effect; nearly all actives have a fitted effect of over 50% in size
In short: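 Parental HEK293 cells were seeded at 2,000 cells/well, rested at least 5 h at 37 C, then exposed to compounds in DMSO for 18 h at 37 C. Viability was read as ATP-dependent luciferase luminescence after 30 min at room temperature.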

[17] = qHTS assay for cell viability of the p53RE-bla HCT-116 cell line (AID 743292); conditions: p53RE-bla HCT-116 viability, ATP luminescence, 16 h; series mostly up to 95 µM; also: % is scaled to controls: 0 for no effect and ±100 for the full control effect; nearly all actives have a fitted effect of over 55% in size
In short: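 ATP-based luminescent viability (CellTiter-Glo, 30 min RT) after 16 h compound treatment at 37 C of p53RE-bla HCT-116 cells, seeded at 4,000 cells/well and rested 5 h before dosing.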

[18] = biological target: Nuclear receptor subfamily 1 group I member 2 (Rattus norvegicus) (UniProt Q9R1A7); test: qHTS assay for small molecule activators of the rat pregnane X receptor (rPXR) signaling pathway (AID 651751; call rule not given here; also: 0% is about no effect); conditions: rPXR reporter cells, luciferase (One-Glo), 24 h
Nuclear receptor subfamily 1 group I member 2 (Rattus norvegicus), sequence (Q9R1A7 whole entry, looked up): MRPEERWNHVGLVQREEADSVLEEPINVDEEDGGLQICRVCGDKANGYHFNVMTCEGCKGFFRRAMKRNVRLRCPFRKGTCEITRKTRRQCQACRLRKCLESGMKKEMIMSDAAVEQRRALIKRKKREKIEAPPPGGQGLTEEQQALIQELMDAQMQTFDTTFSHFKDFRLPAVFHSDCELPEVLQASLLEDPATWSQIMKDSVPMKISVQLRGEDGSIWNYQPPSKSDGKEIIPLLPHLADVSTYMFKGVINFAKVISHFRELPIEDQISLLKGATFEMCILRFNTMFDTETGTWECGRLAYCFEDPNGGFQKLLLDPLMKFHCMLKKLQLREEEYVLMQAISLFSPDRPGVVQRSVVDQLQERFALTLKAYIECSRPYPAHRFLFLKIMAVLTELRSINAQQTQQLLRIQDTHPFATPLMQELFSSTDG

[19] = biological target: Thyroid hormone receptor beta (Homo sapiens) (UniProt P10828); test: qHTS assay for small molecule antagonists of thyroid hormone receptor beta signaling (AID 588547; active = well fitted inhibition curve with a large enough effect in the signal ratio, with a control signal flat, not every such curve was filed as active; the % refers to the signal ratio;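 also: cells stimulated with 0.4 nM T3 agonist during compound exposure; % is scaled to controls: 0 for no effect and ±100 for the full control effect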); conditions: TR-UAS-bla HEK293, beta-lactamase ratio, antagonist mode, 18 h
In short: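 TR-UAS-bla GripTite HEK293 cells in 2% charcoal/dextran FBS medium were preincubated 4 h at 37 C, given compound (0.59 nM to 92 uM) plus 0.4 nM T3 (final) for 18 h, then CCF4 for 2 h at RT; Hill fit gave IC50.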

[20] = qHTS assay for small molecule activators of the human pregnane X receptor (PXR) signaling pathway (AID 720659; call rule not given here; also: 0% is about no effect); conditions: DPX-2 HepG2 CYP3A4-luciferase, 24 h; series mostly up to 92.3 µM

OCCC(F)(F)C(F)(F)C(F)(F)C(F)(F)C(F)(F)C(F)(F)C(F)(F)C(F)(F)F
-18.9%: max response [8]
-23.4%: max response [5]
inactive: Potency [2] | Potency [3] | outcome [4] | Potency [6] | Potency [7] | max response [9] -9.11% | activation [10] 2.93% | activation [11] 1.52% | activation [12] 0.162% | max response [13] 0.874% | Potency [14] | max response [15] -8.07% | max response [16] -9.6% | Potency [17] | max response [18] -1.29%
-9.21%: max response [1]

CCCCCCCCCCCCCCO
inactive: outcome [4] | Potency [6] | Potency [7] | max response [9] 6.98% | activity change % (negative = inhibition) [19] 8.79% | activation [10] -1.8% | activation [11] 0.681% | activation [12] 0.688% | max response [13] 6.84% | Potency [14] | max response [15] 4.22% | max response [16] -0.0211% | Potency [17] | max response [18] 0.238% | outcome [20]
-1.57%: max response [8]
-4.48%: max response [5]

CSc1ccc(Cl)cc1
inactive: Potency [2] | Potency [3] | outcome [4] | Potency [6] | Potency [7] | max response [9] -2.56% | activation [11] -1.66% | activation [12] -3.53% | max response [13] -0.0243% | Potency [14] | max response [15] -9.05% | max response [16] -19.5% | Potency [17] | max response [18] -1.44% | outcome [20]
18.6%: max response [8]
24.7%: max response [1]
8.86%: max response [5]
